Reference: PubChem BioAssay (NCI)
About 79,000 compounds went through this panel and 15% of them were active in at least one assay; those are over-represented in the sample as a whole. Active and inactive are the calls of the source. Cut-off read from the data, not from the text of the source: active = growth inhibition above about 70%; inactive = the rest.

Experiments:
[1] = NCI Yeast Anticancer Drug Screen. Data for the rad52 strain (AID 147);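 note: 0% = growth of vehicle-treated control cultures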; settings: S. cerevisiae rad52 mutant growth inhibition, active compounds read high
In short: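 Screen used a yeast mutant impaired in DNA repair. After compound exposure, growth was measured. Values reflect inhibition compared with vehicle-treated cells.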

[2] = NCI Yeast Anticancer Drug Screen. Data for the wt1 strain (AID 149);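 note: 0% = growth of vehicle-treated wt1 cultures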; settings: S. cerevisiae wt1 strain (SPY 50644) growth inhibition, active compounds read high
In short: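 Measured: growth of wt1 yeast under compound versus vehicle treatment, reported as inhibition.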

[3] = NCI Yeast Anticancer Drug Screen. Data for the rad50EPP+ strain (AID 151);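 note: 0% = growth of vehicle-treated control cultures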; settings: S. cerevisiae rad50 mutant strain, active compounds read high
In short: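 Exposing the rad50EPP+ strain to each compound, growth was compared with vehicle-only cultures to give inhibition.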

[4] = NCI Yeast Anticancer Drug Screen. Data for the rad50 strain (AID 155);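 note: 0% = growth of vehicle-only cultures of the same strain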; settings: S. cerevisiae rad50 strain growth inhibition, active compounds read high
In short: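 Growth of the mutant yeast was measured after compound exposure and referenced to vehicle-treated cultures.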

[5] = NCI Yeast Anticancer Drug Screen. Data for the mec2-1 strain (AID 157); settings: S. cerevisiae mec2-1 strain, active compounds read high
In short: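 Readout is yeast growth inhibition, normalised to vehicle-treated controls, in the mec2-1 strain exposed to compound.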

[6] = NCI Yeast Anticancer Drug Screen. Data for the rad14 strain (AID 159);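 note: 0% = growth of vehicle-treated control cultures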; settings: S. cerevisiae rad14 strain growth inhibition, active compounds read high
In short: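 Here, inhibition of yeast growth was measured after compound exposure, using a strain with a genetic defect in DNA damage repair and vehicle-treated cultures as the reference.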

[7] = NCI Yeast Anticancer Drug Screen. Data for the sgs1 mgt1 strain (AID 161);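 note: 0% = growth of cultures given vehicle only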; settings: S. cerevisiae sgs1 mgt1 strain, active compounds read high
In short: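 Compounds are added to genetically altered yeast, and growth is compared with cultures given vehicle alone to give percent inhibition.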

[8] = NCI Yeast Anticancer Drug Screen. Data for the CLN2oe strain (AID 163);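 note: 0% = growth of vehicle-only control cultures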; settings: S. cerevisiae CLN2oe strain, active compounds read high
In short: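 Values reflect how much compound exposure reduced yeast growth, referenced to vehicle-exposed cells. Assay organism is a strain with a defined genetic change affecting cell-cycle control.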

[9] = NCI Yeast Anticancer Drug Screen. Data for the cln2 rad14 strain (AID 165);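 note: 0% = growth equal to vehicle treated cultures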; settings: S. cerevisiae cln2 rad14 strain, active compounds read high
In short: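 Relative to vehicle controls, growth inhibition of compound-treated cln2 rad14 yeast was recorded.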

[10] = NCI Yeast Anticancer Drug Screen. Data for the bub3 strain (AID 167); settings: S. cerevisiae bub3 mutant strain, active compounds read high
In short: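 Whole-cell yeast assay. The mutant strain was incubated with compounds, and growth inhibition was determined by comparison with vehicle-treated cells.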

[11] = NCI Yeast Anticancer Drug Screen. Data for the wt2 strain (AID 169);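 note: 0% = growth of vehicle-treated yeast cultures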; settings: S. cerevisiae wt2 strain growth inhibition, active compounds read high
In short: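 Values express reduction in yeast growth under compound treatment, referenced to vehicle-treated cells.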

[12] = NCI Yeast Anticancer Drug Screen. Data for the mlh1 strain (AID 171);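 note: 0% = growth of vehicle-treated control cultures of the same strain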; settings: S. cerevisiae mlh1 strain growth inhibition, active compounds read high
In short: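 Steps: expose the defined-mutant yeast strain to compound; expose a parallel culture to vehicle; measure growth; express compound effect as inhibition relative to the vehicle culture.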

[13] = NCI Yeast Anticancer Drug Screen. Data for the sgs1 strain (AID 173);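 note: 0% = growth of vehicle-only control cultures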; settings: S. cerevisiae sgs1 mutant, active compounds read high
In short: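 Treat defined-mutant yeast with compound; measure growth; calculate inhibition relative to vehicle-treated cells.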

[14] = NCI Yeast Anticancer Drug Screen. Data for the mlh1 rad18 strain (AID 175); settings: S. cerevisiae mlh1 rad18 strain growth inhibition, active compounds read high
In short: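 Test agents were incubated with a yeast strain of defined genotype (DNA damage repair defect). Inhibition of growth was derived by comparison with vehicle-exposed cultures.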

[15] = NCI Yeast Anticancer Drug Screen. Data for the rad18 strain (AID 177); settings: S. cerevisiae rad18 mutant growth inhibition, active compounds read high
In short: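 A genetically defined yeast mutant impaired in DNA damage repair was treated with test compounds, then its growth was measured against cultures receiving vehicle alone.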

[16] = NCI Yeast Anticancer Drug Screen. Data for the mgt1 strain (AID 153); settings: S. cerevisiae mgt1 mutant growth inhibition, active compounds read high
In short: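 Genetically defined yeast (mgt1) treated with compound; inhibition of growth expressed against vehicle-treated controls.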

[17] = at 5.0 µM (retest, dose inferred, filed as 0.5)
[18] = at 50.0 µM (retest, dose inferred, filed as 5.0)

Measured: growth inhibition

O=C1C=CC(=O)N1c1ccc2c(c1)Cc1cc(NC(=O)C(F)(F)F)ccc1-2
inactive: [1]; at 1.2 µM 12% | [1]; at 3.7 µM 24% | [1]; at 11.0 µM 42% | [1]; at 33.0 µM 60% | [2]; at 1.2 µM 6% | [2]; at 3.7 µM 15% | [2]; at 11.0 µM 27% | [2]; at 33.0 µM 39% | [2]; at 100.0 µM 60% | [3]; at 1.2 µM 29% | [4]; at 1.2 µM 13% | [4]; at 3.7 µM 24% | [4]; [17] 52% | [4]; at 11.0 µM 41% | [5]; at 1.2 µM 13% | [5]; at 3.7 µM 26% | [5]; at 11.0 µM 42% | [5]; at 33.0 µM 62% | [6]; at 1.2 µM 20% | [6]; at 3.7 µM 31% | [6]; at 11.0 µM 42% | [6]; at 33.0 µM 66% | [8]; at 1.2 µM 2% | [8]; at 3.7 µM 11% | [8]; at 11.0 µM 18% | [8]; at 33.0 µM 26% | [8]; at 100.0 µM 50% | [9]; [17] 10% | [9]; [18] 51% | [9]; at 50.0 µM 62.9% | [10]; at 1.2 µM -11% | [10]; at 3.7 µM -5% | [10]; [17] 57% | [10]; at 11.0 µM 7% | [10]; at 33.0 µM 21% | [10]; at 100.0 µM 39% | [11]; at 1.2 µM 7% | [11]; at 3.7 µM 21% | [11]; at 11.0 µM 37% | [11]; at 33.0 µM 55% | [11]; at 100.0 µM 67% | [12]; at 1.2 µM 16% | [12]; at 3.7 µM 32% | [12]; at 11.0 µM 54% | [13]; at 1.2 µM 18% | [13]; at 3.7 µM 37% | [13]; at 11.0 µM 63% | [15]; at 1.2 µM 17% | [15]; at 3.7 µM 29% | [15]; at 11.0 µM 53%
active: [1]; at 100.0 µM 74% | [3]; at 3.7 µM 73% | [3]; at 11.0 µM 88% | [3]; at 33.0 µM 91% | [3]; at 100.0 µM 88% | [4]; at 33.0 µM 71% | [4]; [18] 91% | [4]; at 50.0 µM 87.7% | [4]; at 100.0 µM 80% | [5]; [17] 87% | [5]; [18] 94% | [5]; at 50.0 µM 83.5% | [5]; at 100.0 µM 77% | [6]; at 100.0 µM 83% | [7]; [17] 71% | [7]; [18] 93% | [7]; at 50.0 µM 86.6% | [10]; [18] 90% | [10]; at 50.0 µM 84.6% | [12]; at 33.0 µM 73% | [12]; at 100.0 µM 85% | [13]; at 33.0 µM 79% | [13]; at 100.0 µM 82% | [14]; [17] 91% | [14]; [18] 93% | [14]; at 50.0 µM 86% | [15]; at 33.0 µM 76% | [15]; at 100.0 µM 82%

CCC/C(Cl)=N\OC(=O)Nc1ccc(Br)cc1
active: [1]; at 11.0 µM 94% | [1]; at 33.0 µM 98% | [1]; at 100.0 µM 98% | [2]; at 33.0 µM 97% | [2]; at 100.0 µM 98% | [3]; at 33.0 µM 77% | [3]; at 100.0 µM 81% | [16]; at 11.0 µM 82% | [16]; at 33.0 µM 98% | [16]; at 100.0 µM 99% | [5]; at 11.0 µM 77% | [5]; at 33.0 µM 98% | [5]; [18] 99% | [5]; at 50.0 µM 92% | [5]; at 100.0 µM 99% | [6]; at 11.0 µM 90% | [6]; at 33.0 µM 98% | [6]; at 100.0 µM 99% | [7]; [18] 99% | [7]; at 50.0 µM 84% | [8]; at 11.0 µM 84% | [8]; at 33.0 µM 98% | [8]; at 100.0 µM 99% | [9]; [18] 99% | [9]; at 50.0 µM 89.8% | [10]; at 33.0 µM 94% | [10]; [18] 99% | [10]; at 50.0 µM 87.6% | [10]; at 100.0 µM 96% | [11]; at 11.0 µM 90% | [11]; at 33.0 µM 98% | [11]; at 100.0 µM 99% | [12]; at 11.0 µM 76% | [12]; at 33.0 µM 97% | [12]; at 100.0 µM 98% | [13]; at 11.0 µM 94% | [13]; at 33.0 µM 98% | [13]; at 100.0 µM 98% | [14]; [18] 99% | [14]; at 50.0 µM 83.8% | [15]; at 1.2 µM 71% | [15]; at 3.7 µM 77% | [15]; at 11.0 µM 93% | [15]; at 33.0 µM 97% | [15]; at 100.0 µM 98%
inactive: [1]; at 1.2 µM 58% | [1]; at 3.7 µM 69% | [2]; at 1.2 µM 13% | [2]; at 3.7 µM 14% | [2]; at 11.0 µM 58% | [3]; at 1.2 µM 26% | [3]; at 3.7 µM 31% | [3]; at 11.0 µM 56% | [16]; at 1.2 µM 9% | [16]; at 3.7 µM 16% | [5]; at 1.2 µM 16% | [5]; at 3.7 µM 27% | [5]; [17] -16% | [6]; at 1.2 µM 32% | [6]; at 3.7 µM 33% | [7]; [17] 9% | [8]; at 1.2 µM 10% | [8]; at 3.7 µM 15% | [9]; [17] -22% | [10]; at 1.2 µM 1% | [10]; at 3.7 µM 17% | [10]; [17] -48% | [10]; at 11.0 µM 63% | [11]; at 1.2 µM 25% | [11]; at 3.7 µM 33% | [12]; at 1.2 µM 14% | [12]; at 3.7 µM 19% | [13]; at 1.2 µM 65% | [13]; at 3.7 µM 62% | [14]; [17] 61%
